The structures appear in SMILES notation. Among all 39,000 compounds or so, about 3,300 (8.5%) were called active. The full list was thinned out, with actives kept by preference.

The assay concerns HepG2. Briefly: cytotoxicity call (relative viability < 0.9). The note with it: 10 µM.
`c1csc(Cn2cccc2)c1`: the cytotoxicity call was “inactive”.
Next, `Cc1ccc(S(=O)(=O)N(C)C[C@@H]2OCCCC[C@H](C)Oc3ccc(NC(=O)Cc4ccccc4)cc3C(=O)N([C@H](C)CO)C[C@H]2C)cc1`: “inactive”.
As for `O=C1c2ccccc2[C@](Cc2ccccc2I)(C(=O)NCc2ccccc2)[C@H](c2ccc(CO)cc2)N1C1CCCCC1`, the cytotoxicity call was “inactive”.
Next, `CC(C)NC(=O)N(C)C[C@H]1Oc2ccc(NC(=O)CCC(F)(F)F)cc2CC(=O)N([C@@H](C)CO)C[C@@H]1C`: “active”.
On to `C[C@@H]1CN([C@H](C)CO)S(=O)(=O)c2ccc(C#Cc3ccncc3)cc2O[C@H]1CN(C)S(=O)(=O)c1ccc(F)cc1`, for which the cytotoxicity call is “active”.
As to `C[C@H]1OC(=O)CC[C@@H](O)/C=C/[C@@H](O)[C@@H]1O`, the cytotoxicity call is “inactive”.
For the compound `C[C@@H]1CN([C@H](C)CO)C(=O)c2cccc(NC(=O)c3ccc(-c4nccs4)cc3)c2O[C@H]1CN(C)CC1CCCCC1`, the cytotoxicity call was “active”.
Turning to `C[C@@H]1CCCCO[C@H](CN(C)Cc2ccc(C(F)(F)F)cc2)[C@H](C)CN([C@@H](C)CO)C(=O)c2cc(NC(=O)c3ccncc3)ccc2O1`, the cytotoxicity call is “inactive”.
Next, `COc1ccc2c3c(n(c2c1)C)[C@@H](CO)N(C[C@]13CCN(CC1)Cc1ccccc1F)C(=O)Nc1ccc(cc1)F`: “active”; `C[C@@H]1CN([C@H](C)CO)C(=O)c2cc(NC(=O)Nc3ccc4c(c3)OCO4)ccc2O[C@@H](C)CCCCO[C@@H]1CN(C)Cc1ccc(Cl)c(Cl)c1`: “active”.
With `C[C@H]1CCCCO[C@H](CN(C)S(=O)(=O)c2ccc(F)cc2)[C@@H](C)CN([C@@H](C)CO)C(=O)c2cc(NC(=O)Nc3ccc(C(F)(F)F)cc3)ccc2O1` the entry was “inactive”; with `C[C@H](CO)N1C[C@H](C)[C@@H](CN(C)C(=O)Nc2ccc(F)cc2)OCc2ccccc2-c2c(n(C)c3ccccc23)C1=O`, “inactive”; with `Cc1ccc(S(=O)(=O)Nc2ccc3c(c2)C(=O)N([C@H](C)CO)C[C@H](C)[C@H](CN(C)Cc2ccc(C(F)(F)F)cc2)OCCCC[C@H](C)O3)cc1`, “inactive”.
Next, `COc1ccccc1CNC(=O)C[C@@H]1C[C@@H]2c3cc(NC(=O)c4ccc5c(c4)OCO5)ccc3O[C@@H]2[C@H](CO)O1`: “inactive”; `CC(C)NC(=O)N(C)C[C@@H]1Oc2c(NC(=O)C3CCOCC3)cccc2C(=O)N([C@H](C)CO)C[C@@H]1C`: “inactive”; `COC(=O)c1c2oc(c1C(=O)OC)C(=O)N[C@@H](Cc1ccccc1)Cn1cc(nn1)CNC(=O)[C@@H](Cc1ccccc1)NC(=O)N[C@@H](CO)CC2`: “inactive”.
With `C[C@@H]1CCCCO[C@H](CN(C)S(=O)(=O)c2cccs2)[C@@H](C)CN([C@H](C)CO)C(=O)c2cc(NC(=O)Nc3cccc4ccccc34)ccc2O1`, the cytotoxicity call was “inactive”.
For the compound `C[C@H]1CN([C@@H](C)CO)C(=O)c2cc(NC(=O)NC3CCCCC3)ccc2O[C@@H]1CN(C)Cc1ccc(-c2ccccc2)cc1`, the cytotoxicity call is “active”.
With `C[C@H](CO)N1C[C@H](C)[C@@H](CN(C)S(=O)(=O)c2cn(C)cn2)Oc2cc(C#Cc3ccccc3)ccc2S1(=O)=O` the entry was “inactive”; with `COc1ccc2c3c([nH]c2c1)[C@@H](CO)N(C[C@]13CCN(CC1)S(=O)(=O)C)C(=O)Nc1ccc(cc1)F`, “inactive”.
Next, `COc1cc2c3cc1Oc1cc(ccc1O)C[C@@H]1c4c(cc(OC)c(O)c4Oc4ccc(cc4)C[C@@H]3N(C)CC2)CC[N+]1(C)C`: “inactive”; `Cc1noc(C)c1S(=O)(=O)N(C)C[C@@H]1Oc2ccc(NC(=O)Nc3ccccc3)cc2CC(=O)N([C@@H](C)CO)C[C@H]1C`: “inactive”.
For the compound `Cc1ccc(S(=O)(=O)Nc2ccc3c(c2)CC(=O)N([C@@H](C)CO)C[C@H](C)[C@H](CN(C)Cc2ccc(Cl)c(Cl)c2)O3)cc1`, the cytotoxicity call was “active”.
For the compound `COC(=O)C[C@@H]1CC[C@@H]2[C@H](COC[C@H](O)CN2S(=O)(=O)c2ccccc2C)O1`, the cytotoxicity call is “inactive”.
In the case of `C[C@@H]1CN([C@H](C)CO)S(=O)(=O)c2ccc(C3=CCCC3)cc2O[C@H]1CN(C)C(=O)C1CCOCC1`, the cytotoxicity call was “inactive”.
Next, `C[C@@H]1CN([C@H](C)CO)C(=O)c2cccc(NC(=O)c3nc4ccccc4s3)c2O[C@@H]1CN(C)CC1CCCCC1`: “inactive”.
Next, `C[C@H]1CN([C@@H](C)CO)C(=O)c2cc(NC(=O)CCCCCC(=O)Nc3ccccc3N)ccc2O[C@H]1CN(C)C(=O)Nc1ccc(C(F)(F)F)cc1`: “active”; `C[C@@H]1CCCCO[C@@H](CN(C)C(=O)NC2CCCCC2)[C@H](C)CN([C@H](C)CO)C(=O)c2cc(NC(=O)C3CCCCC3)ccc2O1`: “inactive”.
As to `NC(Cn1ccc(=O)c(O)c1)C(=O)O` (stereo unspecified), the cytotoxicity call is “active”.
On to `C[C@@H]1CN([C@H](C)CO)C(=O)c2cccc(NC(=O)Nc3ccc(F)cc3)c2O[C@@H]1CN(C)S(=O)(=O)c1cn(C)cn1`, for which the cytotoxicity call is “inactive”.
On to `C[C@@H](CN1CCCCC1)C(=O)NN`, for which the cytotoxicity call is “inactive”.
With `C[C@H]1CCCCO[C@@H](CN(C)S(=O)(=O)c2ccc(Cl)cc2)[C@@H](C)CN([C@@H](C)CO)C(=O)c2cc(NS(=O)(=O)c3ccc(Cl)cc3)ccc2O1` the entry was “inactive”.
With `CSCC[C@H](NC(=O)[C@H](Cc1c[nH]c2ccccc12)NC(=O)CNC(=O)[C@@H](NC(=O)[C@H](Cc1ccc(OS(=O)(=O)O)cc1)NC(=O)[C@H](CC(=O)O)NC(=O)[C@H](CCC(N)=O)NC(=O)[C@@H]1CCC(=O)N1)[C@@H](C)O)C(=O)N[C@@H](CC(=O)O)C(=O)N[C@@H](Cc1ccccc1)C(N)=O` the entry was “inactive”; with `C[C@@H]1CCCCO[C@H](CN(C)C(=O)Nc2cccc3ccccc23)[C@@H](C)CN([C@H](C)CO)C(=O)c2cc(NC(=O)CCC(F)(F)F)ccc2O1`, “inactive”; with `Cn1c(=O)c2c(nc(N3CCNCC3)n2CC(=O)c2ccc(Cl)cc2)n(C)c1=O`, “inactive”.
As to `CNC(=O)C[C@@H]1CC[C@@H]2[C@H](COC[C@@H](O)CN2C(=O)c2ccccn2)O1`, the cytotoxicity call was “inactive”.
With `COc1ccc(NC(=O)Nc2ccc3c(c2)C(=O)N([C@@H](C)CO)C[C@@H](C)[C@@H](CN(C)Cc2ccc(Cl)c(Cl)c2)O3)cc1` the entry was “inactive”.
Turning to `COc1ccc(CN(C)C[C@H]2OCCCC[C@@H](C)Oc3ccc(NC(=O)Cc4ccccc4)cc3C(=O)N([C@H](C)CO)C[C@H]2C)cc1`, the cytotoxicity call was “inactive”.
With `COc1ccc2c(-c3ccc(Cl)cc3)c(C)oc2c1` the entry was “active”; with `C=CCC[C@H](Cc1ccc(F)cc1)C(=O)OC[C@H](Cc1c[nH]c2ccccc12)NC(=O)[C@@H](CC=C)CC(=O)N[C@H](CO)Cc1ccccc1`, “active”; with `O=C1O[C@H](c2ccccc2)[C@H](c2ccccc2)N2[C@H]1[C@@H](C(=O)O)[C@]1(C(=O)Nc3ccc(C#CC4=CCCCC4)cc31)[C@H]2c1ccccc1OCCO`, “active”.

The values are drawn from the antibiotic and cytotoxicity screens of Wong et al. (2023).
